These results are taken from PubChem BioAssay (NCATS).

Assay [1] can be described thus: Primary fluorescence-based thiol-reactive (MSTI) qHTS assay for identification of artifact compounds. (AID 1845221). Also: nearly all actives have a fitted effect of over 65% in size. Also: potency is read from the fitted curve at half-maximal effect.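 As to activity change, negative = thiol reactive: series mostly up to about 54 µM; thiol-reactive compounds lower the probe fluorescence signal.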 The procedure, abridged: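 qHTS titration of compound; 4 uM MSTI, PBS pH 7.4, 2% DMSO; 1 h RT, dark; fluorescence 525/598 nm; normalized to Acetyl-MSTI and MSTI; 4-parameter Hill fit.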
In general terms: In qHTS, concentration-response curves come from the screen itself.

For assay [2], the system named is Nanoluciferase (engineered Oplophorus gracilirostris luciferase). Put plainly: Primary Nanoluciferase (NLuc) qHTS assay for identification of artifact compounds. (AID 1845222).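 Also: series mostly up to about 54 µM; 0% = DMSO and -100% = no enzyme.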 In a few lines:
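Compounds are pinned into diluted (1:55) conditioned medium of NLuc-expressing S16 cells and held 15 min at room temperature protected from light. Nano-Glo substrate follows, and luminescence is read 5 min later.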

A number with no mark means an inactive call. Inconclusive results are not listed. The source made the active and inactive calls. Calls follow the shape of the dose curve; as a rule, active = well fitted curve in the direction sought with a large enough effect; inconclusive = small, poorly fitted or top-dose-only effect, or another doubt; inactive = no such curve, though single readings can be large; an effect the other way counts as inactive or inconclusive. Where a SMILES comes first, the peptide text is derived from it. [ ]: non-standard residue; d: D form. 2Abz = Nc1ccccc1C(=O)O

For the molecule `C/C=C/C=C/C=C/C(=O)O[C@@H]1C=C(CO)C(O)(C(=O)O)[C@@]2(C)CCCC(C)(C)[C@H]12` (some centres not stated), the Potency entry in assay [1] and in assay [2] was “inactive” each time.
For `C=C(C(=O)O)C1CCC(C)C2CCC(=O)OC2(C)C1` (configuration not stated), the Potency in assay [1] is 11.9 µM (active). For the same molecule, in assay [2], the Potency entry was “inactive”.
With `C[C@@H]1O[C@@H](O[C@H]2[C@H](O[C@H]3CO[C@@H](O[C@H]4CC[C@@]5(C)C(CC[C@]6(C)C5CC[C@]57OC[C@@]8(CC[C@](C)(CO)CC85)[C@H](O)C[C@]76C)C4(C)C)[C@H](O[C@@H]4O[C@H](CO)[C@@H](O)[C@H](O)[C@H]4O)[C@H]3O)O[C@H](CO)[C@@H](O)[C@@H]2O)[C@H](O)[C@H](O)[C@H]1O` (some centres not stated), in assay [1], the activity change, negative = thiol reactive was 26.5% [at 11.5 µM]. Also, the activity, negative = inhibition in assay [2] is -0.449% [at 11.6 µM].
For `CC1(C)CCC2(C(=O)OC3OC(COC4OC(CO)C(O)C(O)C4O)C(O)C(O)C3O)CCC3(C)C(=CCC4C5(C)CCC(O)C(C)(C(=O)O)C5CCC43C)C2C1O` (configuration not stated) the same measures were 16.4% [at 11.5 µM] and 2.66% [at 11.6 µM].
Consider `CC(=O)OC1C(O)C(C)=C(CCC(C)CC(=O)O)C2(C)CCCC(C)(C)C12` (configuration not stated), for which the Potency entry in assay [1] and in assay [2] was “inactive” throughout.
Regarding `COc1cc(/C=C/C(=O)OC[C@H]2O[C@H](O[C@]3(CO)O[C@H](CO)[C@@H](O)[C@@H]3O)[C@H](O)[C@@H](O)[C@@H]2O)cc(OC)c1O`, the Potency result in assay [1] and in assay [2] was “inactive” throughout.
`C=CC(C)(C)O[C@@H]1O[C@H](CO[C@@H]2OC[C@](O)(CO)[C@H]2O)[C@@H](O)[C@H](O)[C@H]1O`: the Potency result in assay [1] and in assay [2] was “inactive” throughout.
For `CCC(C)C1NC(=O)C2CCCN2C(=O)C(C(C)C)NC(=O)c2ccccc2NC(=O)C(Cc2ccc(O)cc2)NC(=O)C(C)NC(=O)C(C(C)O)NC1=O` (configuration not stated) (cyclo([2Abz]VPITAY); configuration not given here), the Potency entry in assay [1] and in assay [2] was “inactive” each time.
With `O=C(OCc1cccc(O)c1O[C@@H]1O[C@H](CO)[C@@H](O)[C@H](O)[C@H]1O)C1(O)C(=O)C2C=CC1C1C=CC(=O)C(O)(C(=O)OCc3cccc(O)c3O[C@@H]3O[C@H](CO)[C@@H](O)[C@H](O)[C@H]3O)C21` (some centres not stated), the activity change, negative = thiol reactive in assay [1] was 11.6% [at 11.5 µM]. Moreover, the activity, negative = inhibition in assay [2] was 1.93% [at 11.6 µM].
Regarding `COc1cc(-c2cccc(O)c2)cc2c1OCO2`, the Potency in assay [1] was 26.7 µM (active). Besides, the Potency result in assay [2] is “inactive”.
As to `CCOC(=O)[C@H](CCc1ccccc1)N[C@@H](C)C(=O)N1C2CCCCC2C[C@H]1C(=O)O` (some centres not stated), the Potency result in assay [1] and in assay [2] was “inactive” in each case.
As for `CC(C)(O)C1=CCC23COC(C2)C(O)(C(=O)O)CCC13` (configuration not stated), the Potency entry in assay [1] and in assay [2] was “inactive” in each case.
On to `CC1=C(C)C(=O)OC(C(C)(O)C2CCC3C4CC=C5CC(OC6OC(COC7OC(CO)C(O)C(O)C7O)C(O)C(O)C6O)CC(O)C5(C)C4CCC32C)C1` (configuration not stated), for which the Potency result in assay [1] and in assay [2] was “inactive” in each case.
Regarding `CC1CC(=O)C2=C(O1)OC1(C)CCC3C(C)(C)C=CC(=O)C3(C)C1C2` (configuration not stated), in assay [1], the Potency was 7.36 µM (active). In addition, the Potency entry in assay [2] was “inactive”.
As for `C/C(=C/CCC(CO)C1CCC2(C)C3CCC4C(C)(C)C(OC5OC(CO)C(O)C(O)C5O)CC(O)C45CC35CCC12C)COC1OC(CO)C(O)C(O)C1O` (configuration not stated), the Potency entry in assay [1] and in assay [2] was “inactive” throughout.
`CCCn1cnc2c(NCc3ccccc3)nc(N[C@H](CC)CO)nc21`: the Potency entry in assay [1] and in assay [2] was “inactive” throughout.
As to `O=C(O)c1cc(O[C@@H]2O[C@H](CO[C@@H]3OC[C@@H](O)[C@H](O)[C@H]3O)[C@@H](O)[C@H](O)[C@H]2O)c2ccccc2c1O`, in assay [1], the Potency is 3.67 µM (active). Also, the Potency result in assay [2] is “inactive”.
As to `C[C@@H]1O[C@@H](O[C@H]2[C@H](O[C@H]3CC[C@@]4(C)C(CC[C@]5(C)C4CC=C4C6CC(C)(C)CC[C@]6(C(=O)O[C@@H]6O[C@H](CO[C@@H]7O[C@H](CO)[C@@H](O[C@@H]8O[C@@H](C)[C@H](O)[C@@H](O)[C@H]8O)[C@H](O)[C@H]7O)[C@@H](O)[C@H](O)[C@H]6O)CC[C@]45C)[C@]3(C)CO)OC[C@H](O)[C@@H]2O)[C@H](O)[C@H](O)[C@H]1O` (some centres not stated), the activity change, negative = thiol reactive in assay [1] was 181% [at 11.5 µM]. Further, the activity, negative = inhibition in assay [2] is 0.304% [at 11.6 µM].
Regarding `CC1CCC2C(C)(C)C(O)CCC2(C)C12Cc1c(O)cc3c(c1O2)CN(C(CCC(N)=O)C(=O)O)C3=O` (configuration not stated), the Potency entry in assay [1] and in assay [2] was “inactive” each time.
Regarding `C=C[C@](C)(CC/C=C(\C)C(=O)O)O[C@@H]1OC[C@H](O)[C@H](O)[C@H]1O`, the Potency in assay [1] is 7.36 µM (active). In addition, the Potency result in assay [2] was “inactive”.
In the case of `CC(=O)c1c(O)cc2cccc3c2c1CC(C)(O)O3` (configuration not stated), the Potency in assay [1] is 5.32 µM (active). Also, the Potency result in assay [2] was “inactive”.
